Assay results taken from paper PMC2807882, “Conservation of DNA-binding specificity and oligomerisation properties within the p53 family”.

Experiments:
Test in all cases: fluorescence anisotropy competition titration; 25 mM sodium phosphate (purification buffer pH 7.2), 225 mM NaCl, 10% v/v glycerol, 5 mM DTT, 0.2 mg/mL BSA, 22 C; low values mean tight binding
Conditions in all cases: protein: recombinant; tags: N-terminal 6xHis-lipoyl-TEV tag, cleaved; chain copies: 4; dsDNA, one strand shown
Dmp53 = molecular target: T1, Dmp53 (Drosophila melanogaster, UniProt Q9N6D8 1-385)
T1 sequence: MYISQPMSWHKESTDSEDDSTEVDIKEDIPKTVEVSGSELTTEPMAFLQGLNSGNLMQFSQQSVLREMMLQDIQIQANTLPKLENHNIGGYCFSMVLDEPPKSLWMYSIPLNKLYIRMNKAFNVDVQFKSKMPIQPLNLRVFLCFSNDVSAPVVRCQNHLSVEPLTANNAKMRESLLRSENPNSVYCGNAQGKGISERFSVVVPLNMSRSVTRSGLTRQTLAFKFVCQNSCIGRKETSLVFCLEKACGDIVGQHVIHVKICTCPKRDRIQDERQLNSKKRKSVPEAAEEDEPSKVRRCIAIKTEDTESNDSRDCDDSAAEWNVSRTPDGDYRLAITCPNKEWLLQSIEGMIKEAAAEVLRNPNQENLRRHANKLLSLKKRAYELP

Drp53 = molecular target: T2, Drp53 (Danio rerio, UniProt P79734 1-373)
T2 sequence: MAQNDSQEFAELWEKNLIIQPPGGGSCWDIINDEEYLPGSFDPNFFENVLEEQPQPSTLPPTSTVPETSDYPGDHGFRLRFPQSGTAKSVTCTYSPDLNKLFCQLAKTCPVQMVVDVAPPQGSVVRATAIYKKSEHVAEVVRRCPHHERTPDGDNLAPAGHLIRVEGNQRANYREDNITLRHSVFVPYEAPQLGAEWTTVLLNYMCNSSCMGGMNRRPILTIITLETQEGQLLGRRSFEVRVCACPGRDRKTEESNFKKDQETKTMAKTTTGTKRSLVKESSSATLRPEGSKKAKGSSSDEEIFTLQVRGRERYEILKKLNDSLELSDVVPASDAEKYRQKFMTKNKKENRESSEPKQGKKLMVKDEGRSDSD

Hsp53 = Hsp53 (Homo sapiens, UniProt P04637 1-393)
Hsp53, sequence (P04637 whole entry): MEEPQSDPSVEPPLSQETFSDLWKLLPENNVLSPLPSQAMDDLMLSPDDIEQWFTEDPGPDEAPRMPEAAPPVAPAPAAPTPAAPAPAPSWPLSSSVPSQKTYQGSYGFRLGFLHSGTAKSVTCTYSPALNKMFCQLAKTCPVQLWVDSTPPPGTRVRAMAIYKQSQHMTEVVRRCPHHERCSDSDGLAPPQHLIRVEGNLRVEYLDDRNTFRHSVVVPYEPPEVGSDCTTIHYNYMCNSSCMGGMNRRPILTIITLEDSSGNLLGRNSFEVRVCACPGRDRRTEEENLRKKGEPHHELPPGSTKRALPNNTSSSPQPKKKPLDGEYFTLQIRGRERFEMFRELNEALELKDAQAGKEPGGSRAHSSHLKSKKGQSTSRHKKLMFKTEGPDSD

Xlp53 = Xlp53 (Xenopus laevis, UniProt Q7T1D0 1-362)
Xlp53, sequence (Q7T1D0 entry or part of it): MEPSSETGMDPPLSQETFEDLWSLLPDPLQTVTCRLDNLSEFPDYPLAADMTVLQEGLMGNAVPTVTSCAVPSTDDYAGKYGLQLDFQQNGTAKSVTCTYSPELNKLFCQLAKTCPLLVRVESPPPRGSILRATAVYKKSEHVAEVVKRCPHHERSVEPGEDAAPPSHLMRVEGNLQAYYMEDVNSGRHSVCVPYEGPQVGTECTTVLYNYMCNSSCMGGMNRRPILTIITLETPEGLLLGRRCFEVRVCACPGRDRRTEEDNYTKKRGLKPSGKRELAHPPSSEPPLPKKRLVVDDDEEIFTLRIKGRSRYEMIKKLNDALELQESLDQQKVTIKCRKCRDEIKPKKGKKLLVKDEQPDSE

ΔNp63α = molecular target: T3, ΔNp63α (Homo sapiens, UniProt Q9H3D4-2 1-586)
T3 sequence: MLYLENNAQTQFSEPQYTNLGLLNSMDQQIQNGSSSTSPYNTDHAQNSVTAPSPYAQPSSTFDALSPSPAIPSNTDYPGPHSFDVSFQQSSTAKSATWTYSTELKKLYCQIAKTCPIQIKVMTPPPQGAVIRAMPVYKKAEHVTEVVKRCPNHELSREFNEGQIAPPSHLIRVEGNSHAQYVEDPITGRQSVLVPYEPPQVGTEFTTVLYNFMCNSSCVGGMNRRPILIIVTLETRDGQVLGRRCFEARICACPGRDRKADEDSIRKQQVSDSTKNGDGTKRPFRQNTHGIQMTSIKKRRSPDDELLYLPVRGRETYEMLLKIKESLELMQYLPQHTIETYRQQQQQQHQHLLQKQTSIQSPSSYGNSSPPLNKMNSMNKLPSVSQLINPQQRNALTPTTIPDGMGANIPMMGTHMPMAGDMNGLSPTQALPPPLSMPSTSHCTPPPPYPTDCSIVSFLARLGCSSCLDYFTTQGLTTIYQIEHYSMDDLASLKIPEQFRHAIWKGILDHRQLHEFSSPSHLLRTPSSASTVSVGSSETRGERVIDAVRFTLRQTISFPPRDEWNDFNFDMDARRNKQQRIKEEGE

ΔNp63β = molecular target: T4, ΔNp63β (Homo sapiens, UniProt Q9H3D4-4 1-461)
T4 sequence: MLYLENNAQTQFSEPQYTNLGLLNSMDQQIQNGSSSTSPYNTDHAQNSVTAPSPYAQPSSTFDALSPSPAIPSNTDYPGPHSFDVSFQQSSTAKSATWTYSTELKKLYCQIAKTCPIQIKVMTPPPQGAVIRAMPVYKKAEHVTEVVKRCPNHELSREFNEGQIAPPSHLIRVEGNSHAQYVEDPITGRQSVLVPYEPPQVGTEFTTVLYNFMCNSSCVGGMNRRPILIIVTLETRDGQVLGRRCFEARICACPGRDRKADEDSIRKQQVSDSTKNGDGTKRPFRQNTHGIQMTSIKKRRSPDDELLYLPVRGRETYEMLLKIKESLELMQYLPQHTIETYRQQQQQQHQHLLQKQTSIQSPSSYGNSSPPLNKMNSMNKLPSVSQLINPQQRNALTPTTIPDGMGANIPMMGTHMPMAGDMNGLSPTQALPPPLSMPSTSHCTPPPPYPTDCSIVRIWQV

ΔNp63γ = molecular target: T5, ΔNp63γ (Homo sapiens, UniProt Q9H3D4-6 1-393)
T5 sequence: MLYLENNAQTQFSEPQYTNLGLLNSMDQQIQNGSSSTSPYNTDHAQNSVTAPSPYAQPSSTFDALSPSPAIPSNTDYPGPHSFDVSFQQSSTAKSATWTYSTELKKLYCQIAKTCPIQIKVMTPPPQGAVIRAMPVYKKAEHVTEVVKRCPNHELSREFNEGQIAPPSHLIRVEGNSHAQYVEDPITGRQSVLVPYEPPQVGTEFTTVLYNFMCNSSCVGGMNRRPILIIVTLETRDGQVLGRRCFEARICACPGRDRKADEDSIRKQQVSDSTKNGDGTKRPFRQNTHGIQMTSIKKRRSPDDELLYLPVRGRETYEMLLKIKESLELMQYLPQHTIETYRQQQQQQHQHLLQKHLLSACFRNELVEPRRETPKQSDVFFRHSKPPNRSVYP

ΔNp73β = molecular target: T6, ΔNp73β (Homo sapiens, UniProt O15350-9 1-450)
T6 sequence: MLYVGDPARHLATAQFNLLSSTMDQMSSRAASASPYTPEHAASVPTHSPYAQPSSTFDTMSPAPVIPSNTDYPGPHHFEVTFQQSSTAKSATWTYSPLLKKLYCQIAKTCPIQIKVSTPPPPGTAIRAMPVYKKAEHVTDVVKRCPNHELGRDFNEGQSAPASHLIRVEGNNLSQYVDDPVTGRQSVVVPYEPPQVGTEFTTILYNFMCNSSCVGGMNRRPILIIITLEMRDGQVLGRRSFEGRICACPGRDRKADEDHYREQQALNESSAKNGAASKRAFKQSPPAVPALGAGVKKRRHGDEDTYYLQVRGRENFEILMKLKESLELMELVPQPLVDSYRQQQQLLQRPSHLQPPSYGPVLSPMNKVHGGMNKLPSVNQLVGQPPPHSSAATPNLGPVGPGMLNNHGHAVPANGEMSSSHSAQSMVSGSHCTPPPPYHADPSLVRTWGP

Mmp53 = Mmp53 (Mus musculus, UniProt P02340 1-390)
Mmp53, sequence (P02340 whole entry): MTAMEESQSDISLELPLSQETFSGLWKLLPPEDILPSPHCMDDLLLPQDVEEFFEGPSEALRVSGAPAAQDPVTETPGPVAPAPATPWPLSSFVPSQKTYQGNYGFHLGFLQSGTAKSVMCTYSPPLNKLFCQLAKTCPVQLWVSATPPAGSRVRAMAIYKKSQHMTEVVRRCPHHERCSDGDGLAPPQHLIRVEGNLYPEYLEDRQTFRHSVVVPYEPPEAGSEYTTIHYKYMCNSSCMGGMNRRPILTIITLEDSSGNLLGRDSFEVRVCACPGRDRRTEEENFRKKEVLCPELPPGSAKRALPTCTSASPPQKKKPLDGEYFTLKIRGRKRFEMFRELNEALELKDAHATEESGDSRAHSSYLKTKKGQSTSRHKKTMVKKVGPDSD

p73CT = molecular target: T7, p73CT (Homo sapiens, UniProt O15350 104-383)
T7 sequence: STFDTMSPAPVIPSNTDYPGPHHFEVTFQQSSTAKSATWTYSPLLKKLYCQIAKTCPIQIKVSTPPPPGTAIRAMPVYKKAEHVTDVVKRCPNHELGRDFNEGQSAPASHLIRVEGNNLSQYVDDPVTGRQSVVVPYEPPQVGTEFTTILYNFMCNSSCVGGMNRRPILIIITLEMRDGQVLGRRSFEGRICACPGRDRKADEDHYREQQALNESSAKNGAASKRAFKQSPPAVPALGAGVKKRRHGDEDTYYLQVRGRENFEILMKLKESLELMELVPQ

Sequence | binding signal (Dmp53) [delta log10 Kd] | binding signal (Drp53) [delta log10 Kd] | binding signal (Hsp53) [delta log10 Kd] | binding signal (Xlp53) [delta log10 Kd] | binding signal (ΔNp63α) [delta log10 Kd] | binding signal (ΔNp63β) [delta log10 Kd] | binding signal (ΔNp63γ) [delta log10 Kd] | binding signal (ΔNp73β) [delta log10 Kd] | binding signal (Mmp53) [delta log10 Kd] | binding signal (p73CT) [delta log10 Kd]
CGCGCACATGTCCGGACATGTCCCGC | 0.21 | 0.41 | 0.37 | 0.27 | 0.15 | 0.36 | 0.37 | 0.44 | 0.28 | 0.39
CGCGGACTTGTCCGGACATGTCCCGC | 0.36 | 0.3 | 0.14 | 0.16 | 0.06 | 0.27 | 0.41 | 0.36 | 0.24 | 0.45
CGCGGACGTGTCCGGACATGTCCCGC | 0.18 | 0.54 | 0.43 | 0.44 | 0.07 | 0.2 | 0.19 | 0.27 | 0.31 | 0.22
CGCGGAGATGTCCGGACATGTCCCGC | 1.2 | 0.95 | 0.74 | 1.07 | 0.84 | 1.29 | 1.19 | 1.32 | 0.4 | 1.18
CGCGGATATGTCCGGACATGTCCCGC | 1.01 | 0.58 | 0.56 | 0.62 | 0.68 | 0.85 | 0.97 | 1.04 | 0.34 | 1.06
CGCGGACATGGCCGGACATGTCCCGC | 0.93 |  | 0.73 | 0.89 | 0.85 | 1.06 | 1.21 | 1.18 |  | 1
CGCGGACATGCCCGGACATGTCCCGC | 0.26 |  | 0.03 | 0.03 | 0.06 | 0.13 | 0.12 | 0.03 |  | 0.05
CGCGGACATGACCGGACATGTCCCGC | 0.24 |  | 0.42 | 0.43 | 0.43 | 0.62 | 0.72 | 0.78 |  | 0.57
CGCGGCCATGTCCGGACATGTCCCGC | 0.75 | 0.86 | 0.66 | 0.82 |  | 0.88 | 0.93 |  | 0.46 | 
CGCCGACATGTCCGGACATGTCCCGC | 0.03 | 0.15 | 0.17 | 0.1 | 0.04 | 0.07 | 0.09 | 0 | 0.15 | 0.06
CGCGGACAAGTCCGGACATGTCCCGC | 0.22 | 0.35 | 0.16 | 0.18 | 0.02 | 0.15 | 0.19 | 0.12 | 0.27 | 0.19
CGCGGACATCTCCGGACATGTCCCGC | 1.51 | 1.3 | 0.9 | 1.38 | 1.33 | 1.45 | 1.68 | 1.8 | 0.67 | 1.56
CGCGAACATGTCCGGACATGTCCCGC | 0 | 0.08 | 0.05 | 0.01 | 0 | 0.02 | 0.1 | 0.03 | 0.08 | 0.05
CGCGGACATTTCCGGACATGTCCCGC | 1.55 | 1.37 | 0.44 | 0.88 | 1.1 | 1.2 | 1.46 | 1.43 | 0.65 | 1.58
CGCGGACCTGTCCGGACATGTCCCGC | 0.54 | 0.77 | 0.45 | 0.48 | 0.3 | 0.57 | 0.58 | 0.64 | 0.4 | 0.56
